CtBP-E1A blk: CtBP/E1A binding inhibition; AlphaScreen GST-E1A/His-CtBP binding, 1536-well; active compounds read low; activity change, % (concentration not given with the values); 340,000 tested, 0.49% active; AID 651724; in the data active means activity change below about -65%; inconclusive means mostly about -30% to -63%
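AlphaScreen with 125 nM GST-E1A and 125 nM His-CtBP (5X stocks) in Tris pH 8.0, 300 mM NaCl, BSA, Tween 20, TCEP. Compounds preincubated 2 h at 37 deg C, then glutathione donor/nickel acceptor beads added for 1 h at 37 deg C in dark.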
TDP1 block: inhibitors of human tyrosyl-DNA phosphodiesterase TDP1; 350,000 tested, 0.28% active; Q9NUW8; recombinant TDP1, AlphaScreen DNA substrate cleavage; Potency, µM (highest dose often 130 µM), without a hit: at the highest dose activity change, negative = inhibition, usual class: inhibitors; further: potency means the concentration at half of the fitted maximal effect; nearly all actives have a fitted effect of over 40% in size
Target sequence (Q9NUW8 whole entry, looked up): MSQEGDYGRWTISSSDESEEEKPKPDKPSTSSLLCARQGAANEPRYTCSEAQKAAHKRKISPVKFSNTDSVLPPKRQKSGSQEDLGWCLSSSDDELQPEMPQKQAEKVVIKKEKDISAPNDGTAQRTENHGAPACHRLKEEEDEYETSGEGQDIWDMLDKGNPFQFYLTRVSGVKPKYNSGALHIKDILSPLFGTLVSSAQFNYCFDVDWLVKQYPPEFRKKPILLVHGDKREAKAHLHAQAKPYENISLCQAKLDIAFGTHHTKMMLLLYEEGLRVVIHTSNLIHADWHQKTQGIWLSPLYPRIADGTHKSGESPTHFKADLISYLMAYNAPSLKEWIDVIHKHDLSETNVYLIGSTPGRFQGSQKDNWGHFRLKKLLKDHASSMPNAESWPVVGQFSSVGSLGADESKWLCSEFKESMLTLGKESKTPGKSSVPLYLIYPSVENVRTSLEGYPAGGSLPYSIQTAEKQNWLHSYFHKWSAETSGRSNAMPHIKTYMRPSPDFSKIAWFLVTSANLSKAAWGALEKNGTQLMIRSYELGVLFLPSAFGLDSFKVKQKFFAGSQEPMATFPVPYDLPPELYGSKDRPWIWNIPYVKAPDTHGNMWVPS
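Recombinant human Tdp1 (E. coli-expressed, 1 nM final) preincubated with compounds 15 min at room temperature, then 5'-biotin/3'-phosphotyrosine-FITC DNA substrate (15 nM final) added for 5 min. AlphaScreen beads (10 ug/ml final) added 10 min; cleavage lowers signal.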
IL-1B inflam inh: inhibitors of inflammasome signaling (IL-1 beta secretion). THP-1 LPS/ATP IL-1B secretion, AlphaLISA, 16 h; active compounds read low. activity change, % at 57.5 µM. 360,000 tested, 4.7% active. AID 743279; in the data active means activity change below about -50%; inconclusive means mostly about -30% to -49%
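Secreted IL-1B measured by AlphaLISA bead assay after 16 h compound exposure of THP-1 cells; compounds (final up to 57.5 uM) added 1 h before LPS (250 ng/mL) and ATP (1.25 mM) stimulation; lower signal means less secretion.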
TDP1 cell CPT: DT40-hTDP1 cell growth loss with CPT; chicken DT40 Tdp1-/-;hTDP1 cells + 20 nM CPT, ATP luminescence, 48 h; Potency, µM (top dose mostly 46.2 µM), inactives show top-dose activity change, negative = growth inhibition, hits mostly inhibitors; 420,000 tested, 12% active; AID 686979; further: potency means the concentration at half of the fitted maximal effect; nearly all actives have a fitted effect of over 55% in size
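Cell growth measured by CellTiter-Glo luminescence after a minimum 48 h, 37 C compound exposure with 20 nM CPT in Tdp1-knockout DT40 cells stably expressing hTDP1, seeded 400/well; qHTS titration format.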
Six1-Eya2 inh: blocks human Six1 binding to Eya2; 360,000 tested, 0.56% active; AID 651725; Q15475+O00167; AlphaScreen GST-Six1/His-Eya2 binding, biochemical; active compounds read low; activity change, % (test concentration not listed); in the data active means activity change below about -65%; inconclusive means mostly about -30% to -63%
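AlphaScreen with GST-Six1 and His-Eya2 (5X mix: 250 nM and 500 nM), glutathione donor and nickel acceptor beads; buffer 50 mM Tris pH 8.0, 300 mM NaCl, 1 mM TCEP; 1 h at 37 C in the dark.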
TDP1 cell noCPT: qHTS for Inhibitors of human tyrosyl-DNA phosphodiesterase 1 (TDP1): qHTS in cells in absence of CPT; 420,000 tested, 15% active; DT40 Tdp1-/- hTDP1 cells, no CPT, ATP luminescence, 48 h; AID 686978, 2013; Potency, µM (titrated, usually from 46.2 µM), for the others: at the highest dose activity change, negative = growth inhibition, usual class: inhibitors; further: potency means the concentration at half of the fitted maximal effect; nearly all actives have a fitted effect of over 55% in size
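A cellular qHTS used chicken DT40 cells lacking endogenous Tdp1 but carrying stably transfected human TDP1. Compounds were applied without camptothecin, and cell growth kinetics were judged by ATP-dependent luminescence after ≥48 hr.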
* marks the source's active call; other numbers are inactive results; ? = inconclusive; . = no result given. Only some compounds are listed: those with a hit (about 18% of all), similar ones and a draw of the others. Unless noted, the call rests on the fitted dose curve; in most records, active means well fitted curve in the direction sought with a large enough effect; inconclusive means small, poorly fitted or top-dose-only effect, or another doubt; inactive means no such curve, though single readings can be large; an effect the other way counts as inactive or inconclusive. On the % scale 0 is the no-effect control and ±100 the full control effect.

SMILES	CtBP-E1A blk	TDP1 block	IL-1B inflam inh	TDP1 cell CPT	Six1-Eya2 inh	TDP1 cell noCPT
O=C(NCCCN1CCOCC1)Nc1ccc(Cc2ccc(NC(=O)NCCCN3CCOCC3)cc2)cc1	8.2	5.3%	-9.9	-2.1%	-2.1	-0.9%
O=[N+]([O-])c1cc([N+](=O)[O-])c2cc3ccccc3nc2c1	16.3	.	-102.0*	0.259µM*	-2.9	0.517µM*
COc1ccc(Cc2nnc(N/N=C/c3ccc(O)cc3O)[nH]c2=O)cc1OC	-93.1*	0.0%	-53.4*	5.8µM*	-87.6*	5.8µM*
COc1ccc(OC)c(NC(=O)c2cnn(-c3ccc(C)cc3)c2C2CCNCC2)c1	.	3.2%	.	20.6µM*	.	25.9µM*
CCOCCCNC(=O)C(c1ccc(C)cc1)N(Cc1ccc2c(c1)OCO2)C(=O)CNC(C)=O (stereo not given)	-3.3	-4.9%	44.0	0.0%	6.8	3.4%
O=C(CSC1=Nc2ccccc2N=C(c2ccc(F)cc2)C1)Nc1ccccc1	.	5.3%	.	?	.	?
O=C1c2cccc3c(N4CCCCC4)ccc(c23)C(=O)N1c1ccccc1O	37.5	0.0%	-24.9	13µM*	47.5	20.6µM*
CCN(CC)CCCNC(=O)c1nn(-c2ccc(OC)c(Cl)c2)c(=O)c2c1c1ccccc1n2C	.	-7.0%	.	?	.	16.4µM*
O=C1CCCc2c1[nH]c1ccc(CN3CCCCC3)cc21	-11.8	-4.0%	-51.8*	16.4µM*	-13.0	?
O=C(COC(=O)c1ccc(Cl)nc1)Nc1cccnc1Cl	-1.2	.	-9.2	10.1%	1.4	0.4%
Cc1c(C(=O)NCc2cccc(C(F)(F)F)c2)sc(=O)n1Cc1ccc(S(=O)(=O)N(C)C)cc1	3.2	.	?	20.6µM*	-11.1	?
Cc1ccc2c(c1)N(C(=O)N1CCC(C(=O)NCc3ccccc3C)CC1)CC(C)O2 (stereo not given)	.	3.9%	.	20.6µM*	.	16.4µM*
COC(=O)c1ccc(NC(=O)CC2C(=O)N(c3ccc(C)cc3)C(=O)N2Cc2ccc(OC)cc2)cc1 (stereo not given)	.	5.6%	.	?	.	?

Assay outcomes (PubChem BioAssay)
